Our source for the outcome and AC50 values is PubChem BioAssay (EPA / NIEHS).

Activity calls are given as the source filed them. How the source made its calls: active means hit-call score of the fitted dose curve at least 0.9, where 1 is the maximum; inconclusive means response in the unintended direction; inactive means score below 0.9.

A short description of this assay: Tanguay_ZF_120hpf_MORT_legacy: (Legacy) Oregon State University Tanguay Lab 120 Hour Post-fertilization zebrafish Assay for Mortality (AID 2283633). Here is the method:
Tanguay_ZF_120hpf_legacy is a whole embryo, multiplexed endpoint assay using zebrafish larvae exposed for 120 hours post fertilization on a 96-well plate.Tanguay_ZF_120hpf_MORT_legacy is one of one assay component(s) measured or calculated from the Tanguay_ZF_120hpf_legacy assay. It is designed to make measurements of embryonic mortality as detected with brightfield microscopy of developing zebrafish embryos.Data from the assay component Tanguay_ZF_120hpf_MORT_legacy was analyzed into 1 assay endpoints. This assay endpoint, Tanguay_ZF_120hpf_MORT_legacy, was analyzed in the positive analysis fitting direction relative to DMSO as the negative control and baseline of activity. Using a type of viability reporter, gain-of-signal activity can be used to understand changes in developmentals as they relate to the whole embryo. To generalize the intended target to other relatable targets, this assay endpoint is annotated to the embryonic mortality intended target family, where the subfamily is embryonic mortality.
Zebrafish husbandry: Tropical 5D wild-type adult zebrafish were housed in at an approximate density of 1000 per 100 gallon tank at the Sinnhuber Aquatic Research Laboratory, Oregon State University, Corvallis, OR. Each tank was kept at standard laboratory conditions of 28C on a 14-h light/10-h dark photoperiod in fish water consisting of reverse osmosis water supplemented with a commercially available salt (Instant Ocean). Spawning funnels were placed into the tanks the night prior, and embryos were collected and staged. To increase bioavailability, the chorion was enzymatically removed using pronase (63.6mg/ml, >/= 3.5U/mg, Sigma-Aldrich: P5147) at 4 hours post fertilization (hpf) using a custom automated dechorionator.Chemical exposures: Six hpf dechorionated embryos were placed 1 embryo per well in a 96-well plate prefilled with 90 ul of EM using automated embryo placement systems (AEPS). Ten microliters of each row of dilution plate 2 was added to 2 exposure plates. The final DMSO concentration used was 0.64% (vol/vol). Thirty-two embryos were also exposed to 5uM trimethyltin chloride (positive control). Plates were sealed to prevent evaporation and foil covered to reduce light exposure and kept in a 28C incubator. Embryos were statically exposed until 120 hpf. At 24 hpf, embryos were assessed for photomotor response using a custom photomotor response analysis tool (PRAT) and for developmental toxicity endpoints (MO24: mortality at 24 hpf, DP: developmental progression, SM: spontaneous movement, and NC: notochord distortion). At 120 hpf, locomotor activity was measured using Viewpoint Zebralab and assessed for 18 endpoints. Zebrafish acquisition and analysis program (ZAAP), a custom program designed to inventory, acquire, and manage zebrafish data, was used to collect developmental endpoints as either present or absent (i.e., binary responses were recorded). If mortality occurred for an embryo (at either 24 or 120 hpf), the non-mortality endpoints were not measured.
Consider `O=C1CCCO1`, for which the result was inactive.
Same read-out and setting: the entry for `Nc1ccc([N+](=O)[O-])cc1` is “inactive”; for `Clc1ccccc1Cl` it is “inactive”; for `CN(C)c1ccccc1` it is “inactive”.
On to `C=CCc1ccc2c(c1)OCO2`, for which the result was inactive.
On to `CCC(C)c1ccc(O)cc1` (stereo not given), for which the compound was called inactive.
Still for that read-out and setting: the entry for `Cc1cc(N=Nc2ccccc2C)ccc1N` is “inactive”; for `C[N+](C)(C)CC1CO1` (stereo not given) it is “inactive”; for `COP(=S)(OC)SCN1C(=O)c2ccccc2C1=O` it is “inactive”.
The same measure, in the same setting: the entry for `CCCCC(CC)COC(=O)c1ccc(C(=O)OCC(CC)CCCC)c(C(=O)OCC(CC)CCCC)c1` (stereo not given) is “inactive”.
On to `CC(C)(C)OOC(C)(C)CCC(C)(C)OOC(C)(C)C`, for which the outcome was inactive.
Same read-out and setting: the entry for `Clc1ccc(C(c2ccc(Cl)cc2)C(Cl)(Cl)Cl)cc1` is “inactive”; for `c1ccc(C2CO2)cc1` (stereo not given) it is “inactive”.
On the same count and under the same terms, the entry for `CN(C)[C@@H]1C(=O)C(C(N)=O)=C(O)[C@@]2(O)C(=O)C3=C(O)c4c(O)cccc4[C@@](C)(O)[C@H]3C[C@@H]12` is “inactive”.
Still for that read-out and setting: the entry for `O=P(OCCCl)(OCCCl)OCCCl` is “inactive”.
Turning to `Cn1cc(-c2ccccc2)c(=O)c(-c2cccc(C(F)(F)F)c2)c1`, the call was inactive.
On the same count and under the same terms, the entry for `O=[N+]([O-])C(Br)(CO)CO` is “inactive”; for `CC(C)(C)C(O)(CCc1ccc(Cl)cc1)Cn1cncn1` (stereo not given) it is “inactive”.
On the same count and under the same terms, the entry for `Cc1cccc(N)c1N` is “inactive”.
For the compound `Nc1ccc(Cl)cc1N`, the half-maximal activity concentration (AC50) is 25.3 µM (active).
For `Nc1cc(Cl)cc(C(=O)O)c1Cl`, the call was inactive.
The same measure, in the same setting: the entry for `CO[C@@H]1[C@H](OC(=O)NC(=O)CCl)CC[C@]2(CO2)[C@H]1[C@@]1(C)O[C@@H]1CC=C(C)C` is “inactive”; for `CN(C)C(=O)Nc1ccc(Cl)cc1` it is “inactive”; for `ClC1=C(Cl)C2(Cl)C3C(Cl)C=CC3C1(Cl)C2(Cl)Cl` (stereo not given) it is “inactive”.
`CCCCCCCCOC(=O)c1ccc(C(=O)OCCCCCCCC)c(C(=O)OCCCCCCCC)c1`: the compound was called inactive.
For the compound `CC(C)COC(=O)c1ccccc1C(=O)OCC(C)C`, the result was inactive.
With `CCC[CH2][Sn]([Cl])([CH2]CCC)[CH2]CCC`, the AC50 is 0.282 µM (active).
Regarding `COc1cc(C=O)cc2c1[C@H](COC(N)=O)[C@]1(OC(C)=O)ON2C[C@H]2[C@@H]1N2C(C)=O`, the call was inactive.
The same measure, in the same setting: the entry for `Cc1ccc(N=C=O)cc1N=C=O` is “inactive”; for `N#CC(Br)(Br)C(N)=O` it is “inactive”; for `Cc1ccc(N)c(N)c1` it is “inactive”.
On the same count and under the same terms, the entry for `Cc1ccc(N)cc1` is “inactive”.
As to `[Cl-].[Cl-].[Hg+2]`, the AC50 is 2.7 µM (active).
On to `CC(C)(OOC(C)(C)c1ccccc1)c1ccccc1`, for which the call was inactive.
On the same count and under the same terms, the entry for `C[C@]12C=CC3=C4CCC(=O)C=C4CC[C@H]3[C@@H]1CC[C@@H]2O` is “inactive”; for `CCOC(=O)[C@]1(c2ccccc2)Oc2ccccc2[C@@H]1N` it is “inactive”; for `O=C(Oc1ccc(Br)cc1)N1CCN2CCC1CC2` it is “inactive”.
As for `Oc1ccc2ccc3cccc4ccc1c2c34`, the half-maximal activity concentration (AC50) was 35.6 µM (active).
Regarding `Cc1ccc([N+](=O)[O-])cc1`, the outcome was inactive.
The same measure, in the same setting: the entry for `CCCSC(=O)N(CCC)CCC` is “inactive”.
